Results: PubChem BioAssay AID485317 (Broad Institute, 2010)
The campaign covered roughly 290,000 compounds. About 11,000 (3.8%) were called active.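 Rule for the calls: active = mean replicate inhibition above about 79%, with every replicate also reaching it (limit read from the data); inconclusive = only one of the two criteria met; inactive = mean below limit and not every replicate reaching it.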 The entries come from a sample that favours actives as a whole.

target: FAD-linked sulfhydryl oxidase ALR (Homo sapiens) (UniProt P55789); assay: inhibitors of human ALR sulfhydryl oxidase, primary screen, biochemical, H2O2 detection, HRP-luminol luminescence, single point (AID 485317); conditions: purified ALR, DTT oxidation, stronger effect = higher value, concentration not given here
Sequence (P55789 whole entry, looked up): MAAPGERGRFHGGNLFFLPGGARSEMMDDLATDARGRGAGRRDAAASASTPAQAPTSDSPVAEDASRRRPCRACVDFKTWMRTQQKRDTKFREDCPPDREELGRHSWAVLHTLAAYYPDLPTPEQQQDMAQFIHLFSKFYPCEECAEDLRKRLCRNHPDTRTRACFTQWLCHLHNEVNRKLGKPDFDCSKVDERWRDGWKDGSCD

Row | SMILES | inhibition
1 | C=C1c2cc(CC)ccc2NC(=O)N1c1ccc(C)cc1 | 96.2% (active)
2 | CC1(C)CC(=O)C=C(c2ccc3ncccc3c2)C1 | -1.35% (inactive)
3 | CCn1c(Cc2ccccc2)nnc1SCC(=O)Nc1ccccc1 | -28.7% (inactive)
4 | O=C(CCNC(=O)c1ccccc1Cl)NN=Cc1ccco1 | -3.45% (inactive)
5 | COCCN(Cc1ccccc1)C(=O)Cc1ccc(S(=O)(=O)N2CCOCC2)s1 | 2.09% (inactive)
6 | Cc1nn(C)cc1C(=O)c1ccccc1 | -7.74% (inactive)
7 | COc1ccc(CNC(=O)CSc2n[nH]c(N)n2)cc1OC | 4.3% (inactive)
8 | O=C(c1cc(-c2ccc(O)cc2)on1)N1CCOCC1 | 99% (active)
9 | COc1ccc(-c2nc(CS(=O)CC(=O)N3CCc4ccccc4C3)c(C)o2)cc1 (centres undefined) | 99% (active)
10 | O=C(NCc1ccco1)/C(=C/c1cccc([N+](=O)[O-])c1)NC(=O)c1ccco1 | 69.6% (inactive)
11 | COCCNC(=S)N(CCc1c(C)[nH]c2ccc(C)cc12)Cc1cccnc1 | 90.7% (active)
12 | CCOc1ccc(Br)cc1CSC(=N)N | 98.3% (active)
13 | COc1ccccc1-c1oc2ccccc2c1C#CCCCCO | -1.62% (inactive)
14 | CC1CC(=O)Nc2ccccc2N1C(=O)COc1ccc2cc(Br)ccc2c1 (centres undefined) | 12.2% (inactive)
15 | O=C(CSCc1ccccc1Cl)NNC(=O)c1ccccc1 | 99.6% (active)
16 | Cc1cc(-c2n[nH]c(=S)n2-c2ccc(C)c(C)c2)no1 | 96% (active)
17 | COc1ccc(C2=Nn3c(nnc3-c3ccccc3OC)SC2)cc1OC1CCCC1 | 0.67% (inactive)
18 | CC(=O)Nc1cccc(-c2nc3ccccc3s2)c1C | -21% (inactive)
19 | Cc1ccc(C(=O)CSc2nnc(Cn3nnc4ccccc43)n2C)cc1 | 39.7% (inactive)
20 | O=C(CSc1nc2[nH]ncc2c(=O)[nH]1)Nc1ccc(F)cc1 | -2.71% (inactive)
21 | C=CCN(CC=C)CCOc1ccccc1[N+](=O)[O-] | -15.8% (inactive)
22 | CCN(/N=C/c1ccccc1)c1cc(=O)n(C)c(=O)[nH]1 | -9.29% (inactive)
23 | COc1ccccc1NC(=O)CSc1nnc(Cn2nnc(-c3ccccc3)n2)n1-c1ccccc1 | -1.41% (inactive)

Row | SMILES | inhibition
24 | COc1ccc(Br)cc1/C=N/Nc1ccc(Cl)c(C(=O)O)c1 | 96.9% (active)
25 | CC(Oc1cccc(Cl)c1)C(=O)Nc1ccc(S(=O)(=O)Nc2ncccn2)cc1 (centres undefined) | 7.5% (inactive)
26 | Cc1c(C(=O)NC(=S)NCc2cccnc2)oc2ccccc12 | 93.3% (active)
27 | CCOC(=O)Cc1csc(NC(=O)C(C)(C)C)n1 | -0.763% (inactive)
28 | O=C(Nc1ccccn1)C1CCN(S(=O)(=O)c2ccc3c(c2)OCCO3)CC1 | 1.39% (inactive)
29 | COc1ccc(CN2CCN(C(=O)c3cc(C4CC4)nn3-c3ccccc3)CC2)cc1F | -3.02% (inactive)
30 | COC(=O)CN1C(=O)C(O)=C(C(C)=O)C1c1ccc([N+](=O)[O-])cc1 (centres undefined) | -8.67% (inactive)
31 | COc1ccc(N2C(=O)CC(Sc3n[nH]c(-c4ccc(C)cc4)n3)C2=O)cc1 (centres undefined) | 98.9% (active)
32 | O=C(O)c1ccc2c(c1)C(=O)N(c1ccc(/C=C/C(=O)c3ccccc3)cc1)C2=O | 50.4% (inactive)
33 | CCCNC(=O)c1onc(CSc2ccc(F)cc2)c1C(=O)NC(C)C | 3.87% (inactive)
34 | O=C(O)C(c1ccccc1)N1C(=O)/C(=C\c2ccc(-c3cccc(Cl)c3)o2)SC1=S (centres undefined) | 98.2% (active)
35 | Cn1ccnc1SCC(=O)Nc1ccc2c(c1)OCCO2 | 47.8% (inactive)
36 | COc1ccc(S(=O)(=O)N2CCOC23CCN(S(=O)(=O)c2ccc([N+](=O)[O-])cc2)CC3)cc1 | 0.209% (inactive)
37 | CC1=CC(C)(C)Nc2ccc(OC(=O)C(Cc3ccccc3)N3C(=O)C4CCCCC4C3=O)cc21 (centres undefined) | -22.1% (inactive)
38 | COc1ccccc1NC(=O)C(C)OC(=O)c1ccc(-n2cnnn2)cc1 (centres undefined) | 7.2% (inactive)
39 | O=C(NNC(=O)c1ccc(Cl)nc1)c1ccc(Br)cc1 | -1.29% (inactive)
40 | Brc1ccc(CN2CC[C@H]3C=CCc4cccc(c43)C2)cc1 | -17.1% (inactive)
41 | CCCCNC(=O)N(O)C1N(/N=C/c2ccccc2O)C(=S)SC1(C)C (centres undefined) | -2.9% (inactive)
42 | COc1cccc(NC(=O)CN2CCN(CC(=O)Nc3ccccc3Cl)CC2)c1 | -2.36% (inactive)
43 | COc1ccc(-c2nnc(SCC(=O)c3ccc4c(c3)OCCO4)o2)cc1 | 4.53% (inactive)
44 | COc1ccc(N2CCN(C(CNS(=O)(=O)c3ccc(C)cc3)c3ccccc3)CC2)cc1 (centres undefined) | -0.191% (inactive)
45 | CC1(c2nnc(Cc3ccccc3)o2)CC(c2ccccc2F)=NO1 (centres undefined) | 1.62% (inactive)
46 | Nc1nonc1-n1nnc(C(=O)N/N=C/c2ccccc2O)c1CN1CCCC1 | -0.481% (inactive)

Row | SMILES | inhibition
47 | Cc1ccc2nc(SCC(=O)NC3CCCC3)[nH]c2c1 | 18.7% (inactive)
48 | CC(C)c1ccc(NC(=O)NC2CCCCC2)cc1 | -0.723% (inactive)
49 | CN(C)c1ccc(NC(=O)CN2C3CCCC2CC(NC(=O)c2ccccc2)C3)cc1 (centres undefined) | 99.7% (active)
50 | O=C(COC(=O)c1ccc2c(c1)OCCO2)NCc1ccccc1Cl | 1.29% (inactive)
51 | O=C(NCCS(=O)(=O)N1CCN(c2ccc(F)cc2)CC1)c1ccc2c(c1)OCO2 | 1.71% (inactive)
52 | CN(C)c1ccc(/C=N/N(Cc2ccccc2)c2ccccc2)cc1 | -4.17% (inactive)
53 | CC1=NN(C(N)=S)C(=O)C1N=Nc1cc(Cl)ccc1Cl (centres undefined) | 34.1% (inactive)
54 | Cc1cccc(C(=O)NCCCN2CCCC2=O)c1 | -1.37% (inactive)
55 | CCn1c(NC(=O)c2ccccc2)c(-c2cccs2)c(=O)c2ccccc21 | -3.02% (inactive)
56 | O=C(Nc1ccccc1C(=O)O)c1ccc(N2C(=O)C3CC=CCC3C2=O)cc1 (centres undefined) | 2.58% (inactive)
57 | COc1ccccc1C(=O)NCC(=O)OCC(=O)NNC(=O)c1ccc(Br)cc1 | 0.892% (inactive)
58 | O=C(OCC1O[C@@H](OC(=O)c2cc(O)c(O)c(O)c2)[C@@H](OC(=O)c2cc(O)c(O)c(O)c2)[C@@H](OC(=O)c2cc(O)c(O)c(O)c2)[C@@H]1OC(=O)c1cc(O)c(O)c(O)c1)c1cc(O)c(O)c(O)c1 (some centres undefined) | 98.8% (active)
59 | Cc1cc(N2CCN(c3ccccc3)CC2)nc(N2CCOCC2)n1 | 98.9% (active)
60 | Cc1ccc(NC(=O)C/C(N)=N/O)cc1Cl | -7.95% (inactive)
61 | CCOC(=O)c1c(NC(=S)Nc2ccccc2C)sc2c1CCC2 | -0.578% (inactive)
62 | S=C(NCCc1ccccc1)N1CCCCC1 | -4.5% (inactive)
63 | O=C(Nc1ccc(C(F)(F)F)cc1)c1cccc(-n2cnnn2)c1 | -5.63% (inactive)
64 | C=CCNC(=S)N1CCc2[nH]c3ccccc3c2C1 | 98.3% (active)
65 | N/C(Cc1ccc([N+](=O)[O-])cc1)=N\OC(=O)COc1ccc2ccccc2c1 | -17.6% (inactive)
66 | CC1C(=O)N2CCCc3cc(S(=O)(=O)NCc4ccc(F)cc4)cc1c32 (centres undefined) | 2.55% (inactive)
67 | Cc1ccc(NC(=O)CS(=O)CC(=O)N(c2ccccc2)C(C)C(=O)NC2CCCC2)cc1 (centres undefined) | -4.87% (inactive)
68 | CC(=O)c1c(C)[nH]c(C(=O)COC(=O)c2cccs2)c1C | -7.6% (inactive)
69 | CS(=O)(=O)c1ccc(Cl)c(NC(=O)COC(=O)c2ncc(Cl)c(Cl)c2Cl)c1 | 0.688% (inactive)

Row | SMILES | inhibition
70 | O=C(O)c1ccc(N/N=C/c2cn(-c3ccccc3)nc2-c2cccs2)cc1 | 98.9% (active)
71 | O=C(c1cc2ccccc2o1)N1CCN(S(=O)(=O)c2ccc(Cl)s2)CC1 | -0.962% (inactive)
72 | CN(/N=C/c1ccccc1)C(=S)c1ccccc1 | 12.2% (inactive)
73 | CCc1ccc(NC(=O)Cn2ncn3c(cc4ccccc43)c2=O)cc1 | 3.26% (inactive)
74 | COc1ccc(NC(=O)CSc2ccc(-c3ccco3)nn2)c(OC)c1 | 0.2% (inactive)
75 | Cc1ccc(S(=O)(=O)N(C)C)cc1NC(=O)CN1c2cccc3cccc(c23)S1(=O)=O | -16.6% (inactive)
76 | Cc1oc2c(C)c3oc(=O)c(CC(=O)N[C@@H](CC(C)C)C(=O)N[C@@H](Cc4ccccc4)C(=O)O)c(C)c3cc2c1C | 40.1% (inactive)
77 | COc1ccccc1-c1sc2ccccc2c1C#CC1(O)CCCCC1 | -3.52% (inactive)
78 | Cc1cc(=O)[nH]c(N/N=C/c2ccc3c(c2)OCCO3)n1 | 17.8% (inactive)
79 | Cc1ccc2nc(-c3ccccc3)cc(C(=O)O)c2c1 | 89.7% (active)
80 | O=C(COC(=O)c1ccc2ncsc2c1)Nc1ccc(Cl)cc1 | 16% (inactive)
81 | O=C(Nc1sc2c(c1C(=O)O)CCC2)c1ccccc1F | 98.3% (active)
82 | O=C(CCN1C(=O)C2CCCCC2C1=O)Nc1ccc(OC(F)F)cc1 (centres undefined) | -7.6% (inactive)
83 | Cn1c(=O)n(Cc2ccco2)c(=N)c2c3c(sc21)CCCC3 | 3.35% (inactive)
84 | CN1CCN(c2nc(Nc3ccc(O)cc3)nc3ccccc23)CC1 | 98.9% (active)
85 | Brc1cnc2ccccc2c1N1CCCCC1 | -0.469% (inactive)
86 | COC(=O)c1ccc(SCc2ccccc2)nc1 | -2.47% (inactive)
87 | CCCN1C2CCCC1CC(NC(=O)c1cccc(OC)c1)C2 (centres undefined) | -4.94% (inactive)
88 | Nc1c(C(=O)OCC(=O)Nc2ccc(OC(F)F)cc2)[nH]c(=O)[nH]c1=O | 9.56% (inactive)
89 | COc1ccc(Nc2ncnc3sc(C)cc23)cc1 | 7.07% (inactive)
